The full list was thinned out, with hits kept by preference.
ST2 IL33 inh: inhibitors of human ST2 (IL1RL1) binding to IL-33, primary screen, biochemical, AlphaLISA. AlphaLISA ST2-Fc/biotin-IL-33 interaction, 1 h. inhibition, % for hits at 17 µM. hit rate 2.3% among 78,000; in the data active means inhibition above about 30%
Target sequence (Q01638 whole entry, looked up): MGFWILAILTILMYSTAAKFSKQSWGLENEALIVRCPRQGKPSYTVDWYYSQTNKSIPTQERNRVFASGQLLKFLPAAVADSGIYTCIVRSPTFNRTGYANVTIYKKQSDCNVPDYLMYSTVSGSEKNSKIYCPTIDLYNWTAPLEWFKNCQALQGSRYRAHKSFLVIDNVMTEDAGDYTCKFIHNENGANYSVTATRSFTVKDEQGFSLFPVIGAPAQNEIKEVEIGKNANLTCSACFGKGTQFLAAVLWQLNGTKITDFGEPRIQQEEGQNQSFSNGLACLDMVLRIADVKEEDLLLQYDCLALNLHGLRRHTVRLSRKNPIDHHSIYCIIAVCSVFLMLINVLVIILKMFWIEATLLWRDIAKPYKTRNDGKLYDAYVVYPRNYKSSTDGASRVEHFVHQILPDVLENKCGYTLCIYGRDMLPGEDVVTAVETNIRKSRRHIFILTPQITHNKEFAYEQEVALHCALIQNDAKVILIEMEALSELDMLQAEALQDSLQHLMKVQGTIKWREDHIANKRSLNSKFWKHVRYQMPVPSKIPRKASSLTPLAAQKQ
Of the large screens only hits and unclear results are named; the others gave an inactive call.

COc1ccc2nc3oc(C(=O)Nc4ccc(OC)c(Cl)c4)cc3cc2c1	ST2 IL33 inh 37.0%
Cc1ccsc1CN(C)C(=O)Nc1nnc(CCN2CCOCC2)s1	none
CC(=O)N1N=C(c2ccc(F)cc2)Cn2c1nc1c2c(=O)n(C)c(=O)n1C	ST2 IL33 inh 55.0%
CS(=O)(=O)NCCC1CN(Cc2ccnc3ccccc23)CCO1 (stereo not given)	none
Cc1cc(CNC(=O)c2ccncc2F)c2[nH]c(-c3ccccc3)c(C)c2c1	none
Cc1cc(N2CCC(C)CC2)nc2ccc(NC(=O)C3COc4ccccc4O3)cc12 (stereo not given)	none
COc1ccc(S(=O)(=O)N2CCN(C(=O)c3cccc([N+](=O)[O-])c3)CC2)cc1	none
Cc1c(NCc2cccnc2)cccc1C(=O)NC(C(=O)N(C)C)c1ccccc1 (stereo not given)	none
COc1ccc(Nc2cc(C)nc(Nc3ccc(NC(=O)c4ccccc4OC)cc3)n2)cc1	ST2 IL33 inh 39%
COc1ccc(CCCC(=O)O)cc1C	none
CCn1nc(C(=O)N2CCN(c3ccccc3)CC2)c2c1CCN(C(=O)Cc1cccs1)C2	none
CC(=O)Nc1ccc(S(=O)(=O)N2CCC(n3c(Cc4ccccc4)nc4cccnc43)CC2)cc1	none
COc1ccc(S(=O)(=O)N2CCCC2)cc1	none
NC(=O)c1csc(-c2cc(NC3CCCC3)nc3[nH]ccc23)n1	none
Cc1ccsc1[C@@H]1CCN(C(=O)c2coc3c2C(=O)CCC3)C[C@H]1O	ST2 IL33 inh 32%
Cc1ccc2c(S(=O)(=O)O)ccc(O)c2n1	none
O=C(CSc1c2c(nc3cc(Cl)ccc13)CCCC2)NCC1CCCO1 (stereo not given)	none
COc1ccc(C2CCN(Cc3ccc(Sc4nncn4C)o3)c3ccccc3S2)cc1C (stereo not given)	ST2 IL33 inh 31.0%
COc1cc(Br)c(Br)c(C=Nc2ccc(F)cc2)c1O	none
NC(=O)c1ccc(NS(=O)(=O)c2cccs2)cc1	none
COc1ccc2c(c1)CCc1c(C(=O)N3CCCc4ccccc43)noc1-2	none
CCCCOc1cccc(N=Cc2c(C)[nH]n(-c3ccccc3)c2=O)c1	ST2 IL33 inh 36%
Nc1c(Br)cc(O)c2c1C(=O)c1ccccc1C2=O	ST2 IL33 inh 68%
CCc1ccc(OCC(=O)Nc2ccc(OC)cc2)cc1	none
CCc1ccccc1-c1nc(OC)nc(OC)n1	none
CC(O)c1cccc(-c2cc(NC3CCNCC3)nc3[nH]ccc23)n1 (stereo not given)	ST2 IL33 inh 46%
Cc1cccc(Nc2c3c4c(cccc4n(C)c2=O)C(=O)c2ccccc2-3)c1	none
Cc1ccc(OCCCN2CCCCC2)c([N+](=O)[O-])c1	none
CC1=C(C)CC(C(=O)Nc2ccc(C(N)=O)cc2)C(C(=O)O)C1 (stereo not given)	none
Cc1c(NC(=O)CCC2CCCCC2)cccc1C(=O)O	none
Cc1c(Cl)c(C)c([N+](=O)[O-])c(O)c1C=Nc1ccc(F)cc1	none
CNC(=O)CN(C1CCCCC1)S(=O)(=O)c1ccccc1	none
O=C(Nc1cc2cc[nH]c2cn1)c1ccccc1	none
CN(C(=O)c1cccs1)C(Cc1ccccc1)C1CCN(C(=O)C2=CCCC2)CC1 (stereo not given)	none
O=C(NC[C@H]1O[C@@H](CO)[C@@H](O)[C@H]1N1CCN(c2cccc(C(F)(F)F)c2)CC1)c1cccc(F)c1	none
Cc1ccc(Nc2nc3ccccc3c(=O)s2)cc1	none
CC(=O)NC[C@H]1O[C@@H](CO)[C@@H](O)[C@H]1N1CCN(c2ccccc2)CC1	ST2 IL33 inh 37%
CCOc1ccc(-c2cn3ccsc3n2)cc1	none
Cc1ccc(NC(=O)c2cccc([N+](=O)[O-])c2)cc1C	none
O=C(Nc1ccccc1O)c1ccc(S(=O)(=O)c2ccc(Cl)cc2)cc1	none
O=C(NCCSc1c[nH]c2ccccc12)c1ccccc1C(F)(F)F	none
O=C(NC1CCCCCCC1)c1c(Cl)cccc1Cl	none
COc1ccc(-c2ccnc(N)c2)c(OC)c1	none
CCNc1nc2ccccn2c(=O)c1/C=C1\SC(=O)N(CC)C1=O	ST2 IL33 inh 30.0%
COc1cc(-c2ncnn2-c2ccc(F)c([N+](=O)[O-])c2)ccc1OCc1ccccc1	none
CC(C)C1(O)C=C2C(=O)CC3C(C)(C(=O)O)CCCC3(C)C2CC1 (stereo not given)	ST2 IL33 inh 30%
COc1ccc(C(Nc2cc(C)ccn2)c2ccc3ccc(C)nc3c2O)cc1OC (stereo not given)	none
O=C1C2CCCN2C(c2ccccc2)N1c1nccs1 (stereo not given)	none
COc1cc(Br)c(Br)c(C=Nc2cc(C)ccc2O)c1O	none
CC(C)C1=NOC(CNC(=O)c2scc3c2CCCC3)C1 (stereo not given)	none

Bioassay records from PubChem.
